The values that follow come from PubChem BioAssay (NCATS).

For assay [1], the target named is Protein phosphatase 1D (Homo sapiens) (UniProt O15297). Nature of the assay: RapidFire Mass Spectrometry qHTS Assay for Modulators of WT P53-Induced Phosphatase 1 (WIP1) (AID 1347424).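 Note: amount of dephosphorylated VEPPL-S-QETFS peptide product formed by WIP1; series mostly up to about 63 µM.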 In short, it runs like this: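 WIP1 (10 nM final) was preincubated 1 h at room temperature with compounds in Tris-HCl pH 7.5, 30 mM MgCl2, TCEP, EGTA, BSA; 2 uM VEPPL-pS-QETFS phosphopeptide was added for 5 min, quenched with formic acid, and dephosphorylated product quantified by RapidFire MS.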

The target is the same in assay [2]. Nature of the assay: Rhodamine-PBP qHTS Assay for Modulators of WT P53-Induced Phosphatase 1 (WIP1) (AID 1347425). In short, it runs like this:
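Read-out: Rhodamine-PBP fluorescence (ex 525/em 598 nm) for released Pi, read each minute for 11 min after adding 10 uM VEPPL-pS-QETFS; signal taken as f1 minus pre-substrate f0. Enzyme 5 nM WIP1 with 1 hr room-temperature compound preincubation.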
On the technique in general: qHTS replaces the single test concentration by a dilution series.

The nature of assay [3]: Primary qHTS for inhibitors of La Crosse Virus (LACV) - induced cell death in SH-SY5Y cells (AID 1508616).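 Note: top concentration of the series differs between compounds; higher means more rescue of cells from virus-induced death.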 In short, it runs like this: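 SH-SY5Y cells (6000/well) plated 24 h, then given compounds by pin transfer and LACV at 0.01 MOI for 6 days at 37C. Viability measured by ATPLite luminescence, normalized to infected DMSO and uninfected DMSO.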
Assay [4] has as its target Calcium and integrin-binding protein 1 (Homo sapiens) (UniProt Q99828). Nature of the assay: Primary qHTS for Identification of Calcium Integrin Binding Protein 1 (CIB1) Competitor (AID 1508620).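 Note: GST tagged CIB1 binding a fluorescein labelled alphaIIb integrin peptide tracer; top concentration of the series differs between compounds.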 In short, it runs like this:
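Fluorescence polarization competition: CIB1-GST (1 uM final) preincubated with compound 15 min at room temperature, then FITC-labeled alphaIIb peptide (100 nM final) added for another 15 min. Polarization read at Ex 480/Em 540.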

Assay [5] is described as follows: Primary qHTS for small molecule stabilizers of the endoplasmic reticulum resident proteome: Secreted ER Calcium Modulated Protein (SERCaMP) assay (AID 1508630). Note: potency is the fitted concentration of half-maximal effect. In short, it runs like this:
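GLuc-SERCaMP-expressing SH-SY5Y cells, pretreated 16 h with compound, are challenged with thapsigargin to empty ER calcium stores; after 4 h, coelenterazine is added directly to the medium and luminescence is imaged.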

Assay [6] can be described thus: A High-Content qHTS Against Drug Library for the Identification of Small Molecules that Inhibit DYT1 Early Onset Primary Dystonia-Associated Cell Pathology (AID 1645839; calls by dose curve; note: potency is the fitted concentration of half-maximal effect). In a few lines: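 Readout: %pathology, the punctate EGFP-TorsinA distribution from imaging, as the primary channel and cell count as the toxicity counterscreen. HEK293 Flp-In cells expressing delE TorsinA were induced with tetracycline and treated with compound for 48 h.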

Assay [7] in a line: Confirmatory qHTS for small molecule stabilizers of the endoplasmic reticulum resident proteome: Secreted ER Calcium Modulated Protein (SERCaMP) assay (AID 1508628). Note: series mostly up to about 76 µM; nearly all actives have a fitted effect of over 40% in size. In a few lines: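 SH-SY5Y cells stably expressing GLuc-SERCaMP, treated 16 h with compound (primary 1.53, 7.67, 38.3 uM; confirmation 11 concentrations, up to 76.6 uM), then 100 nM thapsigargin for 4 h. Secreted Gaussia luciferase in medium read by coelenterazine luminescence.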

Each structure is given as a SMILES string. Records with an inconclusive call do not appear. A number with no mark means an inactive call. Active and inactive are the calls of the source. Unless noted, calls come from the whole dose curve; as a rule, active = well fitted curve in the direction sought with a large enough effect; inconclusive = small, poorly fitted or top-dose-only effect, or another doubt; inactive = no such curve, though single readings can be large; an effect the other way counts as inactive or inconclusive.

Chain of Calcium and integrin-binding protein 1 (Homo sapiens) (Q99828 whole entry, looked up): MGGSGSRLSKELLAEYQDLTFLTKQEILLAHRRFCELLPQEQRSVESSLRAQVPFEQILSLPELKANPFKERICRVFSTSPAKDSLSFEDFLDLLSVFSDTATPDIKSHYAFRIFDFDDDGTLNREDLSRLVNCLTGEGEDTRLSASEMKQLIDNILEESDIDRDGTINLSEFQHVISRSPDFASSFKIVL
Chain of Protein phosphatase 1D (Homo sapiens) (O15297 whole entry, looked up): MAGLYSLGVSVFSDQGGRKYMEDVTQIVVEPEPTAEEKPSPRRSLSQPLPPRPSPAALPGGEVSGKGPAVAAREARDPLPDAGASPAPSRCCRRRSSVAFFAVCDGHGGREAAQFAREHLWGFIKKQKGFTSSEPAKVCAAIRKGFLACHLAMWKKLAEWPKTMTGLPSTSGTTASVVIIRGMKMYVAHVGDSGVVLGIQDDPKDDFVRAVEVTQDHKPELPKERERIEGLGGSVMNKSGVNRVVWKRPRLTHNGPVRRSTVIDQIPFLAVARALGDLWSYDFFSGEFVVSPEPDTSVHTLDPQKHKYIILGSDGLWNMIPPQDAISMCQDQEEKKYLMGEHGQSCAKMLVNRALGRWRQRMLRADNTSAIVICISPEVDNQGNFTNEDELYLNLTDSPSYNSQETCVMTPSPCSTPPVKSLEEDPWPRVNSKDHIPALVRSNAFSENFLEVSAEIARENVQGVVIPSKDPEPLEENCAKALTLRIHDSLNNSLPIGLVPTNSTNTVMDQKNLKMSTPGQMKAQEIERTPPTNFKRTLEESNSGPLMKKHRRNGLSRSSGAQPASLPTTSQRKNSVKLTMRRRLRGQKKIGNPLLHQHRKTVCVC

On to `CN(C)CCCOc1nn(Cc2ccccc2)c2ccccc12`, for which the Potency result in assay [1], in assay [3], in assay [4] and in assay [5] was “inactive” throughout. In assay [2], the compound was called inactive.

In the case of `CC(=O)OCC(=O)[C@@]12N=C(C)O[C@@H]1C[C@H]1[C@@H]3CCC4=CC(=O)C=C[C@]4(C)[C@H]3[C@@H](O)C[C@@]12C`, the Potency result in assay [1], in assay [3], in assay [4] and in assay [5] was “inactive” in each case. In assay [2], the outcome was inactive.

As for `NC(=O)C(=O)N/N=C/c1ccc([N+](=O)[O-])o1`, the Potency result in assay [1], in assay [3], in assay [4] and in assay [5] was “inactive” each time. Besides, the result in assay [2] was inactive.

`O=C(COc1ccc(Cl)cc1)N1CCN(Cc2ccc3c(c2)OCO3)CC1`: the Potency entry in assay [1], in assay [3], in assay [4] and in assay [5] was “inactive” each time. In addition, in assay [2], the result was inactive.

`Cc1onc(-c2c(Cl)cccc2Cl)c1C(=O)N[C@@H]1C(=O)N2[C@@H]1SC(C)(C)[C@@H]2C(=O)O`: the Potency result in assay [1], in assay [3], in assay [4] and in assay [5] was “inactive” each time. In assay [2], the compound was called inactive.

`C=C1C(=C/C=C2\CCC[C@]3(C)[C@@H]([C@H](C)/C=C/[C@@H](O)C4CC4)CC[C@@H]23)C[C@@H](O)C[C@@H]1O`: the Potency result in assay [1], in assay [3], in assay [4] and in assay [5] was “inactive” in each case. The outcome in assay [2] was inactive.

With `CCCCOc1ccc(C(=O)CCN2CCCCC2)cc1`, the Potency result in assay [1], in assay [3], in assay [4] and in assay [5] was “inactive” throughout. In assay [2], the compound was called inactive. Besides, the Potency in assay [6] is 10 µM (active).

Consider `O=C(OCC(O)CO)c1ccccc1Nc1ccnc2cc(Cl)ccc12` (configuration not stated), for which the Potency result in assay [1], in assay [3], in assay [4] and in assay [5] was “inactive” in each case. The outcome in assay [2] was inactive.

With `O=C(O)CNC(=O)c1ccccc1`, the Potency entry in assay [1], in assay [3], in assay [4] and in assay [5] was “inactive” throughout. Further, the result in assay [2] was inactive.

Turning to `CC(=O)OCC(=O)[C@@]1(OC(C)=O)[C@@H](C)C[C@H]2[C@@H]3C[C@H](F)C4=CC(=O)C=C[C@]4(C)[C@@]3(F)[C@@H](O)C[C@@]21C`, the Potency entry in assay [1], in assay [3], in assay [4] and in assay [5] was “inactive” each time. For the same compound, the outcome in assay [2] was inactive.

Consider `O=C(CCN1CCC(c2ccccc2)C1)c1ccc2c(c1)OCCO2` (configuration not stated), for which the Potency result in assay [1], in assay [3], in assay [4] and in assay [5] was “inactive” in each case. The call in assay [2] was inactive.

`CC[N+](CC)(CCNC(=O)C(=O)NCC[N+](CC)(CC)Cc1ccccc1Cl)Cc1ccccc1Cl`: the Potency result in assay [1], in assay [3], in assay [4], in assay [5] and in assay [6] was “inactive” each time. The outcome in assay [2] was inactive.

Consider `CCN(CC)CCOc1ccc(C(O)(Cc2ccc(Cl)cc2)c2ccc(C)cc2)cc1` (configuration not stated), for which the Potency entry in assay [1], in assay [3], in assay [4] and in assay [5] was “inactive” each time. The compound was called inactive in assay [2].

As for `COc1ccc(/C=C/C(=O)c2ccc(OC)cc2OC)cc1`, the Potency result in assay [1], in assay [3], in assay [4] and in assay [5] was “inactive” throughout. In addition, in assay [2], the result was inactive.

For `Nc1ccn([C@@H]2O[C@H](CO)[C@@H](O)C2(F)F)c(=O)n1`, the Potency entry in assay [1], in assay [3], in assay [4] and in assay [5] was “inactive” in each case. The compound was classed as inactive in assay [2].

With `Cc1ncc(CSSCc2cnc(C)c(O)c2CO)c(CO)c1O`, the Potency entry in assay [1], in assay [3], in assay [4], in assay [5] and in assay [6] was “inactive” throughout. In addition, the compound was called inactive in assay [2].

On to `CCCC(=O)O[C@]1(C(=O)CO)CC[C@H]2[C@@H]3CCC4=CC(=O)CC[C@]4(C)[C@H]3[C@@H](O)C[C@@]21C`, for which the Potency result in assay [1], in assay [3], in assay [4] and in assay [5] was “inactive” each time. The compound was classed as inactive in assay [2].

`CCC(C(=O)OCCN(CC)CC)c1ccccc1` (configuration not stated): the Potency result in assay [1], in assay [3], in assay [4], in assay [5] and in assay [6] was “inactive” in each case. Further, the compound was classed as inactive in assay [2].

For the compound `CC(=O)O[C@]1(C(C)=O)CC[C@H]2[C@@H]3C[C@H](C)C4=CC(=O)CC[C@]4(C)[C@H]3CC[C@@]21C`, the Potency result in assay [1], in assay [3], in assay [4] and in assay [5] was “inactive” each time. Also, in assay [2], the result was inactive.

As to `CCOC(=O)n1ccn(C)c1=S`, the Potency result in assay [1], in assay [3], in assay [4], in assay [5] and in assay [6] was “inactive” throughout. Also, the call in assay [2] was inactive.

Consider `COc1ccc(CCN2CCC(Nc3nc4ccccc4n3Cc3ccc(F)cc3)CC2)cc1`, for which the Potency result in assay [1], in assay [3], in assay [4] and in assay [5] was “inactive” each time. Further, the outcome in assay [2] was inactive.

Consider `C[C@@H]1C[C@H]2[C@@H]3C[C@H](F)C4=CC(=O)C(Cl)=C[C@]4(C)[C@@]3(F)[C@@H](O)C[C@]2(C)[C@@]1(O)C(=O)CO`, for which the Potency entry in assay [1], in assay [3], in assay [4], in assay [5] and in assay [6] was “inactive” each time. Moreover, the outcome in assay [2] was inactive.

Regarding `CN1[C@@H]2CC[C@H]1CC(OC(=O)c1c[nH]c3ccccc13)C2` (some centres not stated), the Potency result in assay [1], in assay [3], in assay [4], in assay [7] and in assay [6] was “inactive” in each case. For the same compound, in assay [2], the call was inactive. Also, the Potency in assay [5] was 35.5 µM (active).

`COc1cccc(OC)c1C(=O)N[C@@H]1C(=O)N2[C@@H]1SC(C)(C)[C@@H]2C(=O)O`: the Potency result in assay [1], in assay [3], in assay [4] and in assay [5] was “inactive” each time. Also, the outcome in assay [2] was inactive.

In the case of `Cc1nc2n(c(=O)c1CCN1CCC(c3noc4cc(F)ccc34)CC1)CCC[C@H]2O`, the Potency result in assay [1], in assay [3], in assay [4], in assay [5] and in assay [6] was “inactive” each time. Besides, the compound was called inactive in assay [2].

With `CCOC(=O)/C=C(C)/C=C/C=C(C)/C=C/c1c(C)cc(OC)c(C)c1C`, the Potency result in assay [1], in assay [3], in assay [4], in assay [5] and in assay [6] was “inactive” each time. Moreover, the outcome in assay [2] was inactive.

Consider `CN1CCC[C@@H]1c1cccnc1`, for which the Potency result in assay [1], in assay [3], in assay [4], in assay [5] and in assay [6] was “inactive” throughout. Also, the call in assay [2] was inactive.

`O=C(Nc1ccc(Cl)c(Cl)c1)C1CC1`: the Potency result in assay [1], in assay [3], in assay [4], in assay [5] and in assay [6] was “inactive” each time. Moreover, in assay [2], the compound was called inactive.

On to `CCOc1ccc(Cc2nccc3cc(OCC)c(OCC)cc23)cc1OCC`, for which the Potency result in assay [1], in assay [3], in assay [4] and in assay [5] was “inactive” each time. For the same compound, in assay [2], the outcome was inactive.
